Results published in PubChem BioAssay (NCI).
The panel holds about 83,000 compounds, 20% with a hit somewhere; the sample as a whole holds those more often.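 Assay: single dose, 48 h. Readout: percent growth (0 = no net growth; negative = cell death). Active: <10.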 A number with no mark means an inactive call. The source made the active and inactive calls.

Each compound was assayed on HL-60(TB) leukemia (assay: NCI-60 one-dose screen, 48 h (100 = growth as untreated, 0 = no growth, -100 = all killed)). Conditions: 10 µM unless noted.

Question: C[C@H]1[C@H]2C3=CC[C@@H]4[C@@]5(C)C/C(=C/c6ccco6)C(=O)C(C)(C)[C@@H]5CC[C@@]4(C)[C@]3(C)CC[C@@]2(C(=O)N2CCOCC2)CC[C@@H]1C was tested. Which growth did it give?
Answer: The growth was 14.7%.

Question: Which growth does the source give for COC(=O)/C=C1/SC(=NCc2ccccc2)N(CCc2c[nH]c3ccccc23)C1=O here?
Answer: Its growth is 79.8%.

Question: With Oc1ccc(-c2nc3ccccc3s2)cc1CN(Cc1ccccn1)Cc1ccccn1 as the compound, how does the growth read?
Answer: The growth was 1.27% (active).

Question: With Cc1cccc(C[C@H](NC(=O)Nc2ccc(Cl)cc2F)C(=O)N[C@@H]2C(=O)N3C[C@H](OC(=O)CCN(C)C)C[C@H]3C(=O)N3CCCC[C@H]3C(=O)N[C@@H](C)C(=O)N3C[C@H](C)C[C@H]3C(=O)O[C@H]2C)c1 as the compound, how does the growth read?
Answer: The growth was 16.3%.

Question: Which growth does the source give for CCCCCc1ccc(S(=O)(=O)Nc2ccc3nc(N)oc3c2)cc1 here?
Answer: The growth was 28.9%.

Question: Which growth does the source give for COc1cccc2c1O/C(=C\c1ncc([N+](=O)[O-])n1C)C2=O here?
Answer: The growth was -14.8% (active).

Question: Which growth does the source give for CC(C)c1ccc(Cc2cnc(NC(=O)c3cc(Br)cs3)s2)cc1 here?
Answer: The growth was -24% (active).

Question: Which growth does the source give for CCCCCCCCCCCCCCCCCC1=NC(C)(C)CN1CC(C)O (stereo not given) here?
Answer: The growth was 61%.

Question: O=C1NC(=O)C(c2ccccc2)O1 (stereo not given) was tested. Which growth did it give?
Answer: The growth was 99.5%.

Question: Which growth does the source give for NC(=O)OCCO here?
Answer: The growth was 106%.

Question: Which growth does the source give for Clc1cc(Cl)cc(Nc2ccc3c(OCCCN4CCOCC4)cccc3n2)c1 here?
Answer: The growth was 50.5%.

Question: With Nc1nc(N)c(NC(=O)CNc2ccc(C(=O)O)cc2)c(N)n1 as the compound, how does the growth read?
Answer: The growth was 107%.

Question: Which growth does the source give for ClCC#CCSc1ncnc2c1ncn2CC#CCCl here?
Answer: Its growth is 8.79% (active).

Question: With C=C(C)[C@@H]1CC[C@]2(C(=O)NCC(=O)O)CC[C@]3(C)[C@H](CC[C@@H]4[C@@]5(C)Cc6c([nH]c7ccccc67)C(C)(C)[C@@H]5CC[C@]43C)[C@@H]12 as the compound, how does the growth read?
Answer: Its growth is 101%.

Question: With C=CCN=c1sc(-c2ccc3ccccc3c2)cn1NC(=O)c1cc2ccc1CCc1ccc(cc1)CC2 as the compound, how does the growth read?
Answer: The growth was 49.2%.

Question: With COc1ccc(C(=O)/C=C/c2ccccc2)cc1S(N)(=O)=O as the compound, how does the growth read?
Answer: Its growth is 64.2%.

Question: How did the growth turn out when COc1cc2oc3cc(C)oc(=O)c3c2cc1OC was run?
Answer: The growth was 80.3%.

Question: With Cn1ccnc1C(=O)/C=C/c1ccc(CC(=O)Nc2ccc(F)cc2)cc1 as the compound, how does the growth read?
Answer: The growth was 18.8%.

Question: Which growth does the source give for C/C(CC(C)C)=N/NC(N)=S here?
Answer: Its growth is 86.5%.

Question: For CC1=C(NCCN2CCCC2)C(=O)c2c(OCc3cccc(Cl)c3)cccc2C1=O, which growth is on record?
Answer: Its growth is 94.1%.

Question: For COC1=CC(c2ccc[nH]2)=N/C1=C\c1[nH]c(C)c(CC(=O)NCc2ccccc2)c1C, which growth is on record?
Answer: The growth was -0.337% (active).

Question: S=c1nn[nH]n1C1CCCCC1 was tested. Which growth did it give?
Answer: The growth was 79.8%.

Question: Cc1occc1-c1nnc(SCC(=O)c2ccc(NC(=O)CC(C)C)cc2)o1 was tested. Which growth did it give?
Answer: Its growth is 98.3%.

Question: O=C(Nc1ccccc1O)c1ccc(NS(=O)(=O)c2cccc3cccnc23)cc1 was tested. Which growth did it give?
Answer: Its growth is -12.2% (active).

Question: O=C(Nc1ccc2ncsc2c1)c1csc(Nc2ccc3[nH]ncc3c2)n1 was tested. Which growth did it give?
Answer: Its growth is 9.68% (active).

Question: With COc1ccc2c(c1)[nH]c(=O)c1c3cc(OC)ccc3cn21 as the compound, how does the growth read?
Answer: The growth was -8.1% (active).

Question: For NC(=S)N/N=C/c1ccc(OC(=O)COc2ccc(Cl)cc2)cn1, which growth is on record?
Answer: The growth was 19.3%.

Question: N/C(=N\C(N)=N\c1nc2ccccc2s1)c1ccncc1 was tested. Which growth did it give?
Answer: The growth was 35.2%.

Question: O=C(Nc1ccc(-n2ccc3c(NC(=O)c4ccccc4)nccc32)cc1)Nc1ccc(Cl)c(Cl)c1 was tested. Which growth did it give?
Answer: The growth was -16.4% (active).

Question: Which growth does the source give for Cc1ccn2c3c(c(C(=O)O)c2c1)C(=O)c1ccccc1C3=O here?
Answer: The growth was 73.2%.

Question: With Nc1ccccc1-c1ccc(-c2ccc(Cl)cc2)c2c1[nH]c1ccccc12 as the compound, how does the growth read?
Answer: Its growth is 70.9%.

Question: With O=C(Nc1ccc(C(=O)/C=C/c2ccc(N3CCOCC3)cc2)cc1)Nc1ccc([N+](=O)[O-])cc1 as the compound, how does the growth read?
Answer: Its growth is 70.6%.

Question: How did the growth turn out when COc1cccc(/C=C2\C=C(c3ccccc3)N(Cc3ccccc3)C2=O)c1 was run?
Answer: The growth was 90.7%.

Question: COc1cccc2ccc(CC(O)(c3ccccc3)c3ccccc3)nc12 was tested. Which growth did it give?
Answer: Its growth is 95.8%.

Question: COC(=O)c1c(NC(=O)CSc2nnnn2-c2ccc(OC)cc2)sc(C)c1C was tested. Which growth did it give?
Answer: Its growth is -6.74% (active).

Question: How did the growth turn out when COCCNC(=O)Nc1ccc2nc(-c3cccs3)c(-c3cccs3)nc2c1 was run?
Answer: The growth was 81.5%.

Question: With COc1ccc(-c2cc(-c3cn(-c4cccc(Cl)c4)nc3-c3ccc(OC)cc3)on2)cc1 as the compound, how does the growth read?
Answer: Its growth is 93.6%.

Question: CN(C)c1ccc(C2Nc3ccccc3-n3cccc32)cc1 (stereo not given) was tested. Which growth did it give?
Answer: The growth was 123%.

Question: With CSc1nc(N)n2nccc2n1 as the compound, how does the growth read?
Answer: Its growth is 106%.

Question: With Oc1ccc(C2OCCO2)c2cccnc12 as the compound, how does the growth read?
Answer: Its growth is 15.8%.
